# USP1-UAF1 inh: blocks the human USP1/UAF1 deubiquitinase complex; O94782; recombinant USP1/UAF1, Ub-Rhodamine cleavage fluorescence; Potency, µM (series often up to 57.1 µM), for inactives: at the highest dose activity change, negative = inhibition, actives largely listed as inhibitors; 390,000 compounds, 0.23% hits; AID 743255; also: potency is read from the fitted curve at half-maximal effect; nearly all actives have a fitted effect of over 60% in size
# Target sequence (O94782 whole entry, looked up): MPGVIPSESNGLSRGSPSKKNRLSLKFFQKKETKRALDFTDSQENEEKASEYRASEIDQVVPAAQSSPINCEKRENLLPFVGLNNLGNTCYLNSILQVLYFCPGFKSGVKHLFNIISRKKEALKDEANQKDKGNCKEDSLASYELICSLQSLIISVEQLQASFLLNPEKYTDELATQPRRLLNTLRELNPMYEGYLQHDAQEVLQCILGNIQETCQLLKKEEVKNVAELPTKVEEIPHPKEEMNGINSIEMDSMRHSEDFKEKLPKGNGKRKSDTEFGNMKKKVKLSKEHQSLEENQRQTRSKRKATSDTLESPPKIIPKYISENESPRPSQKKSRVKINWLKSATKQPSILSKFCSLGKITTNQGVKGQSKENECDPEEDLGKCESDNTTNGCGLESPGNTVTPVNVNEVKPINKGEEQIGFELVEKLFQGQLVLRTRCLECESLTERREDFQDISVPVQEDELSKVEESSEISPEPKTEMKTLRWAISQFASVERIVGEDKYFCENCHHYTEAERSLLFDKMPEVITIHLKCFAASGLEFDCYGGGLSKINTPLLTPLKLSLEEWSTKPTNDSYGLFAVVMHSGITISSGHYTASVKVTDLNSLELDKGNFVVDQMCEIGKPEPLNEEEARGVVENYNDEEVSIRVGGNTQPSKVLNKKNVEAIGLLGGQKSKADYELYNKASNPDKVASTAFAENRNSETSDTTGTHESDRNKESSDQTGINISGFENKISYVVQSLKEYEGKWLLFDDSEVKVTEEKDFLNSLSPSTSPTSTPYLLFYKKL
#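 1 nM enzyme complex + cpd, 15 min RT; start with Ub-Rho 150nM final; kinetic fluorescence ex 480/em 540, 6 reads q60 s. Buffer 50mM HEPES pH 7.8, 0.5mM EDTA, 0.1 mg/ml BSA, 1mM TCEP, 0.01% Tween-20.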
# GALK inhibitor: blocks human galactokinase activity | P51570 | Purified GALK, Kinase-Glo residual ATP luminescence | Potency, µM (doses to about 57.5 µM), inactives show top-dose activity change, negative = inhibition, most hits filed as inhibitors | 270,000 compounds, 0.007% hits; also: potency is read from the fitted curve at half-maximal effect
#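 Quantitative HTS: GALK 5 nM, ATP 35 uM, galactose 100 uM, 1 h room temperature, then luciferase-based ATP detection.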
# USP2a block: blocks human ubiquitin-specific protease USP2a; USP2 core, Ub-CHOP2 coupled fluorogenic reporter, 485/531; Potency, µM (series often up to 38.3 µM), without a hit: top-dose activity change, negative = inhibition, hits mostly inhibitors; 330,000 compounds, 0.01% hits; O75604;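 also: potency is read from the fitted curve at half-maximal effect; plate controls were DMSO wells for no effect and full inhibition by NEM control for full effect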
#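 Cell-free coupled assay: 10nM USP2 core preincubated 30min RT with compound in Tris-HCl pH 8.0/CaCl2/CHAPS buffer, then 25nM Ub-CHOP2 and 25nM reporter substrate; fluorescence (Ex 485/Em 531) read after 60min RT, normalized to NEM inhibition, concentration-response curves fitted.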
# FBPA coupling cs: inhibits coupling enzyme system, counter-screen for aldolase hits. coupling enzyme system counterscreen, AmpLite Red fluorescence. 290,000 compounds, 0.67% hits. activity change, negative = inhibition, % at 58.2 µM, hits read low. AID 2472; in the data active = activity change below about -30%
#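 Fluorescence at 525 nm excitation and 598 nm emission measured inhibition of the coupled detection system without aldolase. Compounds (at 57.5 uM final) were preincubated 10 min at room temperature with coupling enzyme reagent before a 20 min substrate/AmpLite Red step.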
# PLK1 PBD inh: blocks phosphopeptide binding to human PLK1 polo-box domain. P53350. Plk1 PBD binding of FITC phosphopeptide, fluorescence polarization. Potency, µM, for the others: max response, negative = inhibition, usual class: inhibitors. 360,000 compounds, 2.8% hits. AID 720504; also: potency is read from the fitted curve at half-maximal effect; series mostly up to about 57 µM; nearly all actives have a fitted effect of over 65% in size
# VDR inhibitor: vitamin D3 receptor (human) inhibition; P11473; VDR-SRC2-3 peptide fluorescence polarization, 2 h; Potency, µM, inactives show max response, negative = inhibition, hits mostly inhibitors; 400,000 compounds, 0.93% hits; also: potency is read from the fitted curve at half-maximal effect
#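 Fluorescence polarization assay of small-molecule disruption of VDR binding to coregulator peptide SRC2-3. Compounds and controls pin-transferred, then read after 2 h incubation at ambient room temperature.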
# * hit, by the source's call; ? = inconclusive; · = no result shown. This is a sample that favours compounds with a hit; in the whole collection about 3.2% have one here. Unless noted, calls follow the shape of the dose curve; as a rule, active = well fitted curve in the direction sought with a large enough effect; inconclusive = small, poorly fitted or top-dose-only effect, or another doubt; inactive = no such curve, though single readings can be large; an effect the other way counts as inactive or inconclusive. Unless noted, % is scaled to controls: 0 for no effect and ±100 for the full control effect.
SMILES,USP1-UAF1 inh,GALK inhibitor,USP2a block,FBPA coupling cs,PLK1 PBD inh,VDR inhibitor
O=C(CSc1nnc2ccccn12)NCCN1C(=O)CSC1=O,-20.3%,2.0%,0.9%,0.5,-4.2%,12.7%
CC(C)(c1ccccc1)c1ccc(OCCCNCCO)cc1,-22.2%,-2.7%,-1.1%,0.3,-21.4%,-11.3%
O=C(/C=C/c1ccccn1)c1ccc(Br)cc1O,-0.6%,0.1%,0.4%,3.9,?,-15.7%
COCn1c(=O)c2c(nc(SC3=NCCS3)n2Cc2ccccc2C)n(COC)c1=O,-13.8%,8.6%,-3.6%,-11.8,-6.1%,15.5%
O=C(/C=C/c1ccc([N+](=O)[O-])cc1)c1ccccc(=O)c1O,-7.8%,·,·,·,-29.8%,25.1µM*
Cc1ccc2nc(-c3cccc(S(=O)(=O)N(C)C)c3)cn2c1,-23.1%,3.4%,3.0%,-32.2*,-17.6%,10.5%
CCc1noc(C)c1C(=O)N(CCC(C)C)c1c(N)n(Cc2ccccc2)c(=O)[nH]c1=O,-24.5%,·,0.0%,·,-2.8%,-6.1%
Cc1cc(N=Cc2c(O)ccc3ccccc23)no1,-17.6%,2.0%,0.7%,-42.8*,5.32µM*,1.7%
O=C1CSc2ccc(C(=O)Nc3cccc(S(=O)(=O)Nc4ccc(Br)cc4)c3)cc2N1,-20.5%,-2.7%,-10.0%,3.8,21.2µM*,-19.4%
O=C(O)c1cccc2c1C(=O)c1ccc(-c3ccc(F)cc3OCc3ccccc3)cc1S2(=O)=O,-18.6%,·,?,·,21.2µM*,-8.0%
Cn1c2ccccc2c2cnn(CC(=O)O)c(=O)c21,-4.1%,-2.0%,-0.4%,4.2,-3.9%,-3.6%
O=C(CSc1nc(-c2ccc(F)cc2)cc(C(F)(F)F)n1)NCc1ccco1,-16.0%,1.0%,2.2%,2.0,2.99µM*,-28.0%
COc1ccc(/C=C2/C(=O)N=C(N)N2C)cc1OC,3.1%,0.2%,6.5%,-0.9,0.9%,16.2%
O=C(CSc1nnnn1-c1cccc2c1CCCC2)N1CCCC1,-7.2%,0.5%,0.9%,0.5,4.74µM*,-18.2%
CCCN(CCC)S(=O)(=O)c1cccc(-c2csc(C)n2)c1,-12.0%,-1.3%,1.0%,-0.3,-5.6%,-10.3%
O=C1C(c2c(O)[nH]c3ccccc23)=Nc2ccccc21,-13.8%,11.6%,-8.4%,2.1,-3.3%,?
C=Cc1ccc(N=Cc2c(O)ccc3ccccc23)cc1,?,2.1%,0.7%,-30.3*,-10.7%,-0.7%
COc1ccc(OC)c(CCNC(=O)CCc2nnc3ccc(N4CCOCC4)nn23)c1,-25.8%,0.3%,3.2%,·,29.9µM*,-20.4%
CCN(CC)S(=O)(=O)c1ccc(/C=C/C(=O)OCC(=O)Nc2ccc(S(N)(=O)=O)cc2)cc1,-20.3%,2.3%,-0.6%,-45.9*,-5.6%,0.7%
COCCNC(=O)C(c1ccc(C)o1)N(CCOC)C(=O)Cn1nnc2ccccc21 (centres undefined),-14.5%,11.8%,0.6%,-0.3,26.7µM*,-25.2%
CCOc1ccc(N2C(=O)CC(Sc3nccc(C)n3)C2=O)cc1 (centres undefined),-27.6%,5.7%,3.7%,-1.2,26.7µM*,-3.2%
O=C(O)c1ccc(COc2ccc3ccccc3c2/C=C2/NC(=O)N(Cc3ccc(F)cc3)C2=O)cc1,-8.3%,-2.5%,-0.2%,-14.0,?,-5.0%
CC(C)(C)N=C1C([N+](=O)[O-])=CC=C2C1=NC1(CCCCC1)N2O,5.2%,3.4%,1.5%,-46.0*,-10.0%,-3.8%
CCC1Sc2ccc(S(=O)(=O)CCC(=O)N3CCc4ccccc43)cc2NC1=O (centres undefined),-10.4%,4.6%,0.8%,·,-18.8%,-14.0%
Cc1ccc(Cc2c[nH]c(=S)s2)cc1,-4.0%,3.8%,3.8%,4.0,6.7µM*,-14.9%
SMILES,USP1-UAF1 inh,GALK inhibitor,USP2a block,FBPA coupling cs,PLK1 PBD inh,VDR inhibitor
CCn1nc(C(=O)Nc2ccc3c(c2)OCCO3)c2ccccc2c1=O,-15.1%,·,·,·,-6.0%,·
O=[N+]([O-])c1ccc(/C=N/Nc2ncccc2[N+](=O)[O-])s1,-0.6%,·,·,·,-6.4%,-5.9%
CC(C)n1cc(/C=N/NC(=O)COc2cccc3cccnc23)c2ccccc21,-21.3%,2.2%,-4.2%,-0.8,-10.8%,-17.7%
CC(=O)NCCNc1ncnc2ccc(-c3cccc(NS(C)(=O)=O)c3)cc12,·,·,·,-1.5,·,44.7µM*
O=S1c2ccccc2Nc2ccccc21,-30.0%,·,0.7%,·,-1.0%,?
Cn1c(=O)c(=O)n(C)c2cc(S(=O)(=O)CCC(=O)N3CCOCC3)ccc21,-23.7%,-0.3%,-0.9%,0.9,26.7µM*,?
O=C(Sc1n[nH]c(=O)[nH]c1=O)c1ccccc1,-16.0%,·,·,·,5.32µM*,?
Cc1cccc(NC(=O)CSc2c3c(nc4ccccc24)CCC3)n1,-19.2%,1.1%,5.1%,1.7,-1.1%,-4.8%
O=C(NCCc1csc(-c2cccc(F)c2)n1)c1ccco1,-15.9%,5.3%,1.3%,·,-12.3%,7.3%
O=C(Nc1ccc2c(c1)CCC2)c1cnc(Cl)c(Cl)c1,-19.9%,0.5%,-0.1%,-2.5,21.2µM*,3.2%
CCOC(=O)/C(=C/C1=CC(=C/N(C)C)/C(=O)O1)C(C)=O,31.6µM*,8.1%,?,3.7,97.2%,4.2%
CC(C)(C)C(=O)C(C(c1ccccc1)N1CCOCC1)N1CCOCC1 (centres undefined),-5.4%,·,·,·,-13.5%,16.4%
C[C@H](O)CON1C(=O)c2ccccc2C1=O,·,·,·,0.4,·,9.5%
O=C(O)c1ccc(S(=O)(=O)Nc2ccc(O)c(Sc3nc4ccccc4s3)c2)cc1,-4.1%,3.4%,3.7%,4.2,26.7µM*,-7.8%
COC(=O)c1ccc(N(C(=O)CNC(=O)c2ccco2)C(C(=O)NC2CCCC2)c2ccco2)cc1 (centres undefined),-19.5%,-0.4%,-0.1%,0.2,26.7µM*,-16.1%
COc1ccc2c(c1)[nH]c1c(=O)n(N)cnc12,-13.8%,2.3%,2.3%,-5.3,-2.8%,-0.5%
COc1ccccc1NS(=O)(=O)c1cc(NC(=O)C(C)C)ccc1N1CCCCC1,-6.5%,8.6%,-1.1%,0.0,11.9µM*,79.4µM*
CCOC(=O)c1cccc(NC(=O)CCc2nnc3ccc(N4CCN(C)CC4)nn23)c1,-25.8%,1.1%,-2.1%,1.6,23.8µM*,-12.5%
CCOc1cc(C(=O)O)cc(Cl)c1OC,1.5%,-0.4%,1.6%,3.0,1.0%,5.0%

# Bioassay records as filed in PubChem.
